Experimental findings from PubChem BioAssay are described below.

Broadly, the inhibition is the relative decrease from the control value, in per cent.

Calls of active or inactive are those of the source.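 Rule for the calls, unless noted: active = inhibition at or above 50% relative to wild type and mutant plate controls; inactive = inhibition below 50%.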

Test [1] is described as follows: inhibitors of TNFa-induced NFkB p65 translocation, primary screen, imaging, HUVEC, MLSMR starter and 10KST1 sets (AID 438;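 active = inhibition above 20% together with a positive visual image hit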;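 note: compound added about 3h40 before a 20 min TNFalpha stimulation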;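 for inhibition: signal is the nuclear over cytoplasmic p65 intensity ratio per well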). The note with it: HUVEC TNFa-induced p65 nuclear translocation; cell count: measured here: nuclei count (cytotoxicity indicator), at 2.08 µM; inhibition: at 2 µM, stronger effect = higher value, 0% TNFa-plus-vehicle, 100% no-TNFa wells.
The nature of test [2]: inhibitors of E-selectin induction by TNFa, primary screen, imaging, HUVEC, immunofluorescence, MLSMR starter and 10KST1 sets (AID 487;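 active = visually confirmed hit in the image check and inhibition above 20%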;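 for inhibition: signal is fraction of cell area covered by stained E-selectin grains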;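 for nuclei count: 100% = median nuclei count of all wells on the same plate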). The note with it: HUVEC TNFalpha-induced E-selectin immunofluorescence imaging, at 2 µM; inhibition: stronger effect = higher value; nuclei count: measured here: cell number, toxicity.
Test [3] is described as follows: DUSP6 inhibitors restoring Erk phosphorylation by chemical complementation, primary imaging in DUSP6-transfected HeLa (AID 609;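 active = compounds giving at least 50% inhibition in the cell-based MKP-3 phosphatase rescue imaging test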;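 for inhibition: phospho-Erk level distribution per well compared with pooled transfected vehicle control wells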). The note with it: HeLa MKP-3 transfected, phospho-Erk imaging KS statistic, at 10 µM, cells stimulated with TPA for 15 min.
For test [4], the target named is Dual specificity protein phosphatase 6 (Homo sapiens) (UniProt Q16828). The description is as above. The note with it: HeLa MKP-3 transfected, phospho-Erk imaging KS statistic; at 10 µM; stronger effect = higher value; cells stimulated with TPA for 15 min.
Dual specificity protein phosphatase 6 (Homo sapiens), sequence (Q16828 whole entry, looked up): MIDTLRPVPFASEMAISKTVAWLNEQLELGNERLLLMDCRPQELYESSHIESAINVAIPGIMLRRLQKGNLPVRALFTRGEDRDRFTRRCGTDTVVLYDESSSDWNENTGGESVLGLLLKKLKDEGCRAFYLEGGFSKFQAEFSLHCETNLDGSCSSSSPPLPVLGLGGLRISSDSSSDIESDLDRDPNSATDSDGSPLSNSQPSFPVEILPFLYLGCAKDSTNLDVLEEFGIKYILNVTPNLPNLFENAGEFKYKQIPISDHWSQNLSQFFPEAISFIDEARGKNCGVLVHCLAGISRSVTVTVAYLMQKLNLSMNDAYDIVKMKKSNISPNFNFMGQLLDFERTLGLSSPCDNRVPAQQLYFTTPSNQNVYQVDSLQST
Test [5] concerns the target Voltage-gated potassium channel subunit beta-2 (Rattus norvegicus) (UniProt P62483). The test is described as follows: KvBeta enzyme negative modulators, primary screen, biochemical, NADPH fluorescence (AID 622;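 active = fluorescence slope higher than the sample average by over 3 SD, cut at about -0.22 in these data, passing the limit was not always enough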;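 note: slope of raw intensity against log time taken from 70 to 1610 s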). The note with it: recombinant KvBeta, 4-cyanobenzaldehyde reduction, at 10 µM, stronger effect = higher value.
Test [6] shares this target. Put plainly: KvBeta positive modulators, primary screen, biochemical, NADPH fluorescence (AID 623;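 active = NADPH fluorescence slope more negative than the mean of all samples by about 3 SD, 99.7% confidence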;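 note: fluorescence intensity change per second fitted from 20 to 320 s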). The note with it: Recombinant KvBeta, NADPH fluorescence decrease slope, 10 min; at 10 µM; stronger effect = lower value.
Test [7] concerns the target Alpha-2C adrenergic receptor (Homo sapiens) (UniProt P18825). Put plainly: modulators of alpha2C/GIRK thallium flux, primary screen, cell-based, HEK293 alpha2C/GIRK1/2 (AID 624;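 active = fluorescence slope after compound addition differing from the mean of all screened samples at 99.7% confidence, in either direction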;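 note: slope of fluorescence ratio to pre-addition baseline per second over 15 to 24 s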). The note with it: thallium flux BTC fluorescence, at 10 µM, actives lie on both sides.
Test [8] in a line: inhibitors of Chlamydomonas gravitaxis, primary screen, whole organism, Chlamydomonas reinhardtii, WT vs cilia-less mutant, absorbance, 96-well (AID 463189).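 Note: 0% = wild type cc124 cells in DMSO and 100% = ciliumless bld1 mutant cells.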 The note with it: OD600 absorbance, 2 days, at 10 µM, stronger effect = higher value.
The mark [9] stands for this setting: measured here: cell density z-score.
[10] abbreviates: measured here: nuclear c-Myc green intensity z-score.
Where [11] appears, read: measured here: nuclear pErk red intensity z-score, stronger effect = higher value.

Alpha-2C adrenergic receptor (Homo sapiens), sequence (P18825 whole entry, looked up): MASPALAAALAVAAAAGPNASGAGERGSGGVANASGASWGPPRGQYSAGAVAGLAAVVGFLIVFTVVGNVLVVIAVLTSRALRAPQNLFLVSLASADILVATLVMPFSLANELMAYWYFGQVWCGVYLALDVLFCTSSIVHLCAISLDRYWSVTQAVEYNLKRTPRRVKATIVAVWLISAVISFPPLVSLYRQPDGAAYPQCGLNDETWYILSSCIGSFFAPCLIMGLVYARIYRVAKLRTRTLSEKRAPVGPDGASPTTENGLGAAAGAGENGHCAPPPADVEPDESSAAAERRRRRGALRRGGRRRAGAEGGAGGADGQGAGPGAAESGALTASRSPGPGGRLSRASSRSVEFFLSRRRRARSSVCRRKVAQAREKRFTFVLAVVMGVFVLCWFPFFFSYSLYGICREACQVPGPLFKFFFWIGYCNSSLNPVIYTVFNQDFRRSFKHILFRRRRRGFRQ
Voltage-gated potassium channel subunit beta-2 (Rattus norvegicus), sequence (P62483 whole entry, looked up): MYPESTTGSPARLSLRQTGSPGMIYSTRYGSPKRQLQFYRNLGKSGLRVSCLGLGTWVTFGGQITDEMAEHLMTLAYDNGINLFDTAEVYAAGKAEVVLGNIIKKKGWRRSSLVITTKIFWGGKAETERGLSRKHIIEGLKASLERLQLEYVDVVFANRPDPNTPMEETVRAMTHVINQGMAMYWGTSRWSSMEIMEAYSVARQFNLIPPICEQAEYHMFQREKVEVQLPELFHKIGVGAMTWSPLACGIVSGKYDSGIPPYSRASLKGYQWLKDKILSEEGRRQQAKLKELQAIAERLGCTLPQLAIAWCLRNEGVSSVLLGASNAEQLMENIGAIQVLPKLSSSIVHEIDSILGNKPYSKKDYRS

For the compound `COCCN(CCOC)C(=O)C12CCC(C)(C(=O)C1)C2(C)C` (stereo unspecified), the cell count in test [1] came out at 237. Besides, the inhibition in test [1] is -4.2% (inactive); in test [2], 17.3% (inactive); in test [4], 10.5% (inactive); in test [8] it was -24.6% (inactive). For the same compound, the nuclei count in test [2] stood at 124%. For the same compound, the z-score in test [3] (setting [9]) came to 0.486; in test [3] (setting [10]) it was 2.03; in test [3] (setting [11]), 1.23. Further, the fluorescence slope in test [5] was -0.458 (inactive). Further, the NADPH fluorescence slope in test [6] is -5.9e-05 (inactive). The slope in test [7] was 0.00572 (inactive).

Take `CC1(C)CC(NC(=O)C23CCC(C)(/C(=N/O)C2)C3(C)C)CC(C)(C)N1` (stereo unspecified): the cell count in test [1] was found to be 378. Further, the inhibition is -8.3% (inactive) in test [1], -45.2% (inactive) in test [2], -14% (inactive) in test [4] and -6.59% (inactive) in test [8]. Besides, in test [2], the nuclei count was 179%. Besides, the results for the z-score in test [3] (setting [9]), in test [3] (setting [10]) and in test [3] (setting [11]) were -1.2, 0.0129 and 1.59, respectively. Moreover, in test [5], the fluorescence slope is -0.399 (inactive). In addition, the NADPH fluorescence slope in test [6] was -0.000147 (inactive). For the same compound, the slope in test [7] is 0.00577 (inactive).

`Cc1cc(N2C(=O)C(=O)/C(=C(/O)c3ccccc3)C2c2cccc(Br)c2)no1` (stereo unspecified): the cell count in test [1] amounted to 298. In addition, the inhibition in test [1] is -10.2% (inactive); in test [2], -43.8% (inactive); in test [4], 1.6e-07% (inactive); in test [8] it was -10.3% (inactive). In test [2], this compound had a nuclei count of 93.2%. Further, the z-score in test [3] (setting [9]) is 0.294; in test [3] (setting [10]), -0.11; in test [3] (setting [11]), 0.565. Further, in test [5], the fluorescence slope is -0.473 (inactive). In test [6], the NADPH fluorescence slope is -3.5e-05 (inactive). Moreover, the slope in test [7] is 0.00638 (inactive).

Consider `COc1cc(C2C(C(=O)c3cccs3)=C(O)C(=O)N2c2cc(C)on2)ccc1O` (stereo unspecified), for which the cell count in test [1] amounted to 340. Besides, the inhibition was 4.6% (inactive) in test [1], -93.3% (inactive) in test [2], -10.5% (inactive) in test [4] and -10.7% (inactive) in test [8]. The same compound displayed a nuclei count in test [2] of 155%. Further, the z-score is 0.402 in test [3] (setting [9]), -0.247 in test [3] (setting [10]) and -0.385 in test [3] (setting [11]). The fluorescence slope in test [5] is -0.43 (inactive). The NADPH fluorescence slope in test [6] is -0.000162 (inactive). In test [7], the slope was 0.00517 (inactive).

For `CC1=CC(c2ccccc2)n2nc(N3C(=O)C4CC=CCC4C3=O)nc2N1` (stereo unspecified), in test [1], the cell count turned out to be 367. Further, the inhibition is -3.2% (inactive) in test [1], -63.7% (inactive) in test [2], -5.26% (inactive) in test [4] and -3.33% (inactive) in test [8]. Further, the nuclei count in test [2] came to 153%. Further, the z-score in test [3] (setting [9]) is 0.978; in test [3] (setting [10]) it was -0.382; in test [3] (setting [11]), -0.0463. Also, the fluorescence slope in test [5] is -0.41 (inactive). Moreover, in test [6], the NADPH fluorescence slope was -0.000143 (inactive). In test [7], the slope is 0.00753 (inactive).

With `COc1ccccc1N(Cc1cc2cccc(C)c2[nH]c1=O)C(=O)C(C)C`, in test [1], the cell count was 355. Besides, the inhibition in test [1] is -9.7% (inactive); in test [2], -118% (inactive); in test [4] it was 43.8% (inactive); in test [8], 28.4% (inactive). For the same compound, the nuclei count in test [2] was 171%. For the same compound, the z-score in test [3] (setting [9]) is 1.34; in test [3] (setting [10]) it was -1.06; in test [3] (setting [11]) it was -1.74. Besides, the fluorescence slope in test [5] is -0.449 (inactive). In addition, in test [6], the NADPH fluorescence slope was -0.000154 (inactive). In test [7], the slope is 0.00657 (inactive).

For the compound `O=c1[nH]c(-c2ccccn2)nc2ccccc12`, the cell count in test [1] is 336. Further, the inhibition was -9% (inactive) in test [1], -102% (inactive) in test [2], 1.48% (inactive) in test [4] and 34.7% (inactive) in test [8]. Moreover, the nuclei count in test [2] stood at 126%. The z-score is 0.0403 in test [3] (setting [9]), 0.157 in test [3] (setting [10]) and -1.25 in test [3] (setting [11]). In addition, in test [5], the fluorescence slope is -0.555 (inactive). Further, in test [6], the NADPH fluorescence slope was -4.4e-05 (inactive). For the same compound, the slope in test [7] was 0.00479 (inactive).

Consider `CN1CCN(Cc2c(O)ccc3c(-c4ccccc4)cc(=O)oc23)CC1`, for which, in test [1], the cell count turned out to be 362. Further, the inhibition in test [1] is 6% (inactive); in test [2] it was -97.7% (inactive); in test [4], 1.48% (inactive); in test [8], 8.71% (inactive). Further, in test [2], the nuclei count came out at 124%. Also, the z-score is 0.437 in test [3] (setting [9]), -1.09 in test [3] (setting [10]) and 0.493 in test [3] (setting [11]). Besides, in test [5], the fluorescence slope is -0.269 (inactive). For the same compound, in test [6], the NADPH fluorescence slope was -2.1e-05 (inactive). In test [7], the slope was 0.00684 (inactive).

As to `CCCCc1cc(=O)oc2c(CN(C)C)c(O)c(Cl)cc12`, the cell count in test [1] was found to be 409. Besides, the inhibition in test [1] is -5.1% (inactive); in test [2], -156% (inactive); in test [4], -5.26% (inactive); in test [8], 0.735% (inactive). In addition, the nuclei count in test [2] turned out to be 164%. The figures for the z-score in test [3] (setting [9]), in test [3] (setting [10]) and in test [3] (setting [11]) were -0.211, -0.0215 and 0.835, respectively. In addition, the fluorescence slope in test [5] was -0.163 (inactive). In test [6], the NADPH fluorescence slope was 2.2e-05 (inactive). For the same compound, the slope in test [7] was 0.0046 (inactive).

As for `c1ccc(-c2nc(NCC3CCCO3)c3ccccc3n2)nc1` (stereo unspecified), in test [1], the cell count was 365. Further, the inhibition in test [1] was 0% (inactive); in test [2], -106% (inactive); in test [4], -1.75% (inactive); in test [8], 24.6% (inactive). The compound further registered a nuclei count in test [2] of 173%. Moreover, the z-score was 1.77 in test [3] (setting [9]), -0.891 in test [3] (setting [10]) and -0.309 in test [3] (setting [11]). Moreover, the fluorescence slope in test [5] is -0.436 (inactive). In addition, the NADPH fluorescence slope in test [6] was -0.000131 (inactive). The slope in test [7] is 0.00509 (inactive).

Consider `CCOC(=O)N1CCN(/C=C(\C#N)c2nc3ccccc3s2)CC1`, for which, in test [1], the cell count was 357. In addition, the inhibition is -3.2% (inactive) in test [1], -5.3% (inactive) in test [2], 7.01% (inactive) in test [4] and -8.84% (inactive) in test [8]. Also, the nuclei count in test [2] stood at 136%. The z-score in test [3] (setting [9]) is 1.93; in test [3] (setting [10]), 0.746; in test [3] (setting [11]), -0.877. Besides, the fluorescence slope in test [5] is -0.404 (inactive). In test [6], the NADPH fluorescence slope is -0.000116 (inactive). The slope in test [7] is 0.0139 (inactive).

`COc1ccccc1-c1cc(-c2cc(Cl)ccc2O)n[nH]1`: the cell count in test [1] turned out to be 259. Besides, the inhibition was -13% (inactive) in test [1], -9.5% (inactive) in test [2], 7.01% (inactive) in test [4] and -19.8% (inactive) in test [8]. Moreover, the nuclei count in test [2] worked out at 129%. In addition, the z-score in test [3] (setting [9]) is 1.7; in test [3] (setting [10]) it was -0.531; in test [3] (setting [11]), -0.306. The fluorescence slope in test [5] is -0.453 (inactive). Besides, in test [6], the NADPH fluorescence slope is -1.7e-05 (inactive). The slope in test [7] is 0.0086 (inactive).

For `Cc1ccc(N(Cc2cc3ccccc3[nH]c2=O)C(=O)c2ccco2)c(C)c1`, in test [1], the cell count amounted to 332. For the same compound, the inhibition in test [1] is -14.8% (inactive); in test [2] it was -162% (inactive); in test [4], -14% (inactive); in test [8], 12% (inactive). The compound also gave a nuclei count in test [2] of 173%. Further, the z-score in test [3] (setting [9]) was 0.558; in test [3] (setting [10]), -1.26; in test [3] (setting [11]) it was 0.6. Moreover, in test [5], the fluorescence slope is -0.459 (inactive). Besides, the NADPH fluorescence slope in test [6] was -0.000111 (inactive). Also, the slope in test [7] is 0.00671 (inactive).
